Rows were chosen to be rich in hits. Some 7.9% of all compounds tested hit in one or more screens of this group.
LASV entry inh: blocks Lassa virus binding to or entry into cells; AID 540256; Potency, µM (titrated, usually from 37.9 µM), for the others: at the top dose activity change, negative = inhibition, usual class: inhibitors; Lassa virus pseudotype entry inhibition, cell reporter; hit rate 1.2% among 300,000; calls by dose curve; tested in HEK293 cells; note: potency is the fitted concentration of half-maximal effect; nearly all actives have a fitted effect of over 50% in size
HCMV antiviral: inhibitors of human cytomegalovirus; hit rate 4.5% among 410,000; HFF cells, HCMV-luciferase reporter, 72 h; active compounds read low; activity change, negative = inhibition, % at 57.5 µM; in the data active = activity change below about -60%; inconclusive = no clear call, values can overlap the other calls; inactive = above about -39%
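Compounds were evaluated in HFFs infected with an HCMV luciferase reporter virus (MOI 1 PFU/cell). Luciferase in lysates collected 72 h post infection served as the replication measure.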
HCV inhibitor: blocks hepatitis C virus; Huh7.5.1 HCVcc-Cre infection, luciferase reporter, 44 h; Potency, µM (top dose mostly 41.8 µM), for the others: at the top dose activity change, negative = inhibition, usual class: inhibitors; hit rate 3.4% among 340,000; active = well fitted inhibition curve with a large enough effect; inconclusive = small, poorly fitted or top-dose-only effect, or another doubt; inactive = no such curve, though single readings can be large or run the other way; note: potency is the fitted concentration of half-maximal effect
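Compounds are dispensed onto cells plated 4 h earlier at 1,000 per well, with HCVcc-Cre virus (about 0.5 moi) added next. Following 44 h of culture, luminescent signal is measured for 15 sec after 15 min with substrate at room temperature.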
Marburg entry inh: Marburg virus entry inhibition. Marburg virus pseudotyped entry inhibition, cell reporter. hit rate 1.8% among 300,000. Potency, µM (titrated, usually from 37.8 µM), for the others: at the highest dose activity change, negative = inhibition, hits mostly inhibitors; calls by dose curve; tested in HEK293 cells; note: potency is the fitted concentration of half-maximal effect
FMDV inh: antivirals against foot and mouth disease virus. hit rate 1.2% among 410,000. AID 1159524. Potency, µM (doses to about 57.9 µM), inactives show top-dose activity change, negative = inhibition, hits mostly inhibitors. FMDV antiviral cell-based qHTS; calls by dose curve; tested in HEK293T cells; note: read-out not given here; potency is the fitted concentration of half-maximal effect; nearly all actives have a fitted effect of over 45% in size
Numbers without * were called inactive; u = inconclusive; x = not tested or not shown; [ ] = another dose, or the depositor's remark. % is set by controls: 0 for no effect and ±100 for the full control effect.

SMILES | LASV entry inh | HCMV antiviral | HCV inhibitor | Marburg entry inh | FMDV inh
O=C(O)C(Oc1ccc2c3c(c(=O)oc2c1)CCC3)c1ccccc1 (stereo unspecified) | -5% | -101* | 4% | 10% | -3%
C[C@@H](C(=O)NC1CCCCC1)N1C(=O)N2CCc3c([nH]c4ccccc34)[C@@]2(C)C1=O | x | 10 | 0.56µM* | x | u
COc1ccc(NC(=O)c2ccco2)c2ccccc12 | x | -5 | -3% | x | 27%
O=C(Nc1cccc2ccccc12)N1CCOCC1 | 0% | 60 | -24% | -1% | -8%
Cc1ccc(CNC(=O)c2ccc(N3CCc4ccccc43)c([N+](=O)[O-])c2)cc1 | u | u | 6.3µM* | u | 6%
COc1cccc(-c2c(C(=O)N/N=C/c3ccc(C)o3)nnn2-c2nonc2N)c1 | x | u | -7% | x | 0%
O=C(N/N=C/c1c[nH]c2ccccc12)C1CC1(c1ccccc1)c1ccccc1 (stereo unspecified) | u | 68 | u | u | 9%
COc1ccccc1-c1oc2ccccc2c1C#CC(C)(C)O | x | 60 | 10µM* | x | -25%
COCCN1C(=O)NC(c2cccc(C(F)(F)F)c2)C(C(C)=O)=C1C (stereo unspecified) | x | x | x | 11%[14.2 µM] | x
O=C(NCC1CCN(S(=O)(=O)c2ccccc2)CC1)Nc1ccc(F)cc1F | -9%[46.1 µM] | 5 | -19% | -4%[46.1 µM] | -20%
CCOc1ccc(-c2c(C)nn3c(C)c(C(=O)NCC(C)c4ccccc4)cnc23)cc1OCC (stereo unspecified) | 17%[46.1 µM] | -14 | x | x | -9%
O=C(COC(=O)c1cc([N+](=O)[O-])ccc1NCCO)Nc1ccc2c(c1)OCO2 | -28% | -9 | 11µM* | u | u
CCOc1ccc(S(=O)(=O)N2CCCC(C(=O)NCc3ccncc3)C2)cc1C (stereo unspecified) | -9% | -76* | u | u | -12%
Cn1c(=O)c2c(nc(Sc3nc4ccccc4n3CC(=O)N3CCCCC3)n2C)n(C)c1=O | 0% | -63* | -1% | 7% | 10%
COc1ccc(COc2ccccc2C(=O)NCc2ccccc2)cc1F | u | -69* | 10µM* | u | u
Cc1cc(C)c2cc(C#N)c(N3CCCN(S(=O)(=O)c4ccccc4)CC3)nc2c1 | -4% | x | -1% | 0% | x
O=[S+]1([O-])N[C@@H]2Cc3ccccc3[C@@H]2Oc2cc(Br)ccc21 | -3%[46.1 µM] | x | x | x | x
CC(C)(C)C(=O)NC(=S)NNC(=O)c1ccc(-c2ccccc2)cc1 | x | x | 6.3µM* | x | -14%
COc1ccc(-c2csc(N3C(=O)C4C5c6ccccc6C(c6ccccc65)C4C3=O)n2)cc1 (stereo unspecified) | 6% | -62* | 8% | -3% | -13%
O=C(N[C@H]1CC[C@@]23CCCN2C(=O)CCC[C@H]3[C@H]1Cc1ccccc1)c1ccc(C(F)(F)F)cc1 | x | -1 | x | x | x
Clc1ccc(-c2nn3c(C4COc5ccccc5O4)nnc3s2)cc1 (stereo unspecified) | 6.5µM* | -99* | 3% | 4% | 19%
CCN(CC)CCN1C(=O)/C(=C\c2ccc(Cl)c([N+](=O)[O-])c2)SC1=Nc1ccc(OC)cc1 | u | -99* | u | u | 25µM*
COc1ccc2[nH]c(C(=O)N/N=C/c3ccc(OC)c(O)c3)cc2c1 | 5.6µM* | -74* | -14% | u | 7%
Cc1cccc(-c2ccc(NC(=O)C3CCN(CC4CC4)CC3)cc2)c1 | -10%[46.1 µM] | -11 | 10µM* | u | -23%
CN(C)CCCNC(=O)c1ccc(-c2cc3nc(NCc4cccnc4)n(C)c(=O)c3s2)cc1 | x | 61 | x | x | -8%
SMILES | LASV entry inh | HCMV antiviral | HCV inhibitor | Marburg entry inh | FMDV inh
COc1ccc(OC)c(/C=N/NC(=O)c2cc3c(OC)c(OC)ccc3[nH]2)c1 | -6% | 57 | u | -17% | -9%
Cc1c(O)c2c3c(cccc3c1O)C(=O)N(c1ccccc1)C2=O | -17% | u | u | -38% | 22µM*
COC(=O)c1ccccc1C(=O)N(c1ccccc1)c1ccccc1 | 2% | u | -1% | -19% | -18%
COc1ccc(-c2[nH][nH]c(=O)c2NC(=O)c2ccccc2Br)cc1 | x | -4 | x | x | -8%
O/N=C/c1cn(-c2ccccc2)nc1-c1ccc2c(c1)OCCO2 | -1% | -11 | -15% | -24% | 20%
COc1ccc(OC)c(NC(=O)CCNC(=O)c2ccco2)c1 | 4%[46.1 µM] | -19 | -4% | -10%[46.1 µM] | -7%
Cn1c(=O)[nH]c(=O)c2c1nc(Br)n2CCCSc1nc2ccccc2o1 | -18% | -61* | u | 8.2µM* | 22µM*
COc1cccc(NC(=O)C2CCCN(c3ncnc4onc(C)c34)C2)c1 (stereo unspecified) | u | -31 | x | x | u
COc1ccc(NC(=O)C2(C)Cc3c(-c4ccc(NC(C)=O)cc4)ccnc3O2)cn1 (stereo unspecified) | x | -6 | x | x | -6%
CCN(CC)S(=O)(=O)c1ccc2c(c1)nc(CCC(=O)O)n2CC | 10% | -13 | 15% | 1%[14.2 µM] | -2%
Cc1ccc(C2=N/C(=C/c3cccs3)C(=O)N2Nc2ccccc2)cc1 | -20% | -6 | 11µM* | u | -7%
O=[N+]([O-])c1c(NCCCO)cc(SCc2ccco2)c2nonc12 | 0% | 50 | u | 2% | 0%
COc1ccc(COC(=O)C2=C(C)NC(=O)NC2c2ccc(O)cc2)cc1 (stereo unspecified) | x | 15 | -21% | x | 0%
C[C@@H]1CC[C@H]2C(=O)N(Cc3cccc([N+](=O)[O-])c3)C[C@@H](O)CN2[C@@H]1c1cccc(Br)c1 | -5%[14.3 µM] | x | x | u | x
COc1ccc(-c2ccc(=O)n(Cc3c(F)cccc3Cl)n2)cc1 | x | -25 | u | x | -8%
Cc1cc(C)nc(N/N=C/c2ccccc2)n1 | 6% | 26 | -5% | 17% | 43%
Cc1cc(C)c(NC(=O)C2CCN(S(=O)(=O)c3c(C)noc3/C=C/c3ccccc3F)CC2)c(C)c1 | 11%[46.1 µM] | -19 | x | x | -6%
Cc1ccc(CNC(=O)Cn2cc(S(=O)(=O)Cc3ccccc3Cl)c3ccccc32)cc1 | -16%[46.1 µM] | 0 | x | x | -7%
Cc1cccnc1Nc1nc(-c2ccc(F)cc2)cs1 | u | -10 | u | -28% | -18%
CCc1cc(-c2nnn(CCC3COCCO3)c2CC)cc(CC)c1-c1cn(Cc2ccc3ccccc3c2)nn1 (stereo unspecified) | x | -67* | x | x | u
O=[N+]([O-])c1c(NCCCO)cc(N2CCN(Cc3ccc4c(c3)OCO4)CC2)c2nonc12 | u | -78* | u | u | 18µM*
COc1ccc(NS(=O)(=O)c2cccc(C(=O)N3CCN(C/C=C/c4ccccc4)CC3)c2)cc1 | x | -7 | x | x | -2%
O=[N+]([O-])c1cc2c(cc1/C=N\NS(=O)(=O)c1ccccc1)OCO2 | -28% | -84* | 8% | u | x

Screens as filed in PubChem.
